Assay [1] concerns the target Calcium and integrin-binding protein 1 (Homo sapiens) (UniProt Q99828). Put plainly: Validation qHTS for Identification of Calcium Integrin Binding protein 1 (CIB1) Competitor (AID 1508618). The settings on record: CIB1-GST / FITC-alphaIIb peptide fluorescence polarization; series mostly up to 114 µM. A digest of the protocol: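 CIB1-GST (1 uM final) in 5 mM HEPES pH 7.4, 125 mM NaCl, 5 mM CaCl2, 0.01% Tween20 was preincubated 15 min at room temperature with compound (up to 114 uM), then FITC-alphaIIb peptide (100 nM) added for 15 min; fluorescence polarization read.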
(Quantitative high-throughput screening tests each substance at several concentrations.)

The nature of assay [2]: Primary qHTS for small molecule stabilizers of the endoplasmic reticulum resident proteome: Secreted ER Calcium Modulated Protein (SERCaMP) assay (AID 1508630). The settings on record: SH-SY5Y GLuc-SERCaMP (Gaussia luciferase released on ER calcium loss) secretion, thapsigargin, luminescence; series mostly up to 38.4 µM. Summed up: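 The SH-SY5Y reporter protocol was run at 3 concentrations up to 38.3 uM (primary) or 11 concentrations (follow-up): 16 h compound, 100 nM thapsigargin for 4 h, then extracellular luciferase luminescence.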

The target in assay [3] is Papain (Carica papaya) (UniProt P00784). Put plainly: Primary qHTS assay for inhibitors of the protease papain (AID 1645873).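 Note: papain turnover of Z-FR-AMC read as the AMC fluorescence gain over 10 min.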 The settings on record: papain Z-FR-AMC cleavage, AMC fluorescence; series mostly up to 49.8 µM.
Papain (Carica papaya), sequence (P00784 whole entry, looked up): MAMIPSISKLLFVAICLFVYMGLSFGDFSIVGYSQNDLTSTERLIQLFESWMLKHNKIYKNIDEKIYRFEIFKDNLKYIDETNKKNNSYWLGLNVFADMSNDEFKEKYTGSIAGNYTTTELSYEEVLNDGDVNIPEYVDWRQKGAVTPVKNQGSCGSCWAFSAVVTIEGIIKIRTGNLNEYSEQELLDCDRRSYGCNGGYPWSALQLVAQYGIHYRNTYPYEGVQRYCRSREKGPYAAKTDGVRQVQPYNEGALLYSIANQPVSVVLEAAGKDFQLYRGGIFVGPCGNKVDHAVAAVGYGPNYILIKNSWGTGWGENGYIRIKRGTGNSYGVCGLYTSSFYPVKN
Assay [4] deals with Cytochrome P450 2D6 (Homo sapiens) (UniProt P10635). Put plainly: Cytochrome P450 family 2 subfamily D member 6 (CYP2D6) small molecule antagonists: luciferase biochemical (cell-free) qHTS assay (AID 1645840; active = well fitted curve in the direction sought with a large enough effect in the repeat runs; an effect the other way counts as inactive or inconclusive; note: nearly all actives have a fitted effect of over 55% in size). The note with it: P450-Glo CYP2D6 enzyme, luciferin luminescence, 1 h; series mostly up to 57.4 µM. Summed up:
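P450-Glo CYP2D6 system: proluciferin substrate converted by enzyme to luciferin, read by luminescence proportional to activity. Enzyme-substrate mix with compound 10 min at room temperature, then NADPH regeneration 1 h before detection reagent.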

Here are results for 33 molecules from PubChem BioAssay (NCATS).

Records with an inconclusive call do not appear. A call without a number means that no potency is given here. Calls of active or inactive are those of the source. Unless noted, calls come from the whole dose curve; as a rule, active = well fitted curve in the direction sought with a large enough effect; inconclusive = small, poorly fitted or top-dose-only effect, or another doubt; inactive = no such curve, though single readings can be large; an effect the other way counts as inactive or inconclusive.

Calcium and integrin-binding protein 1 (Homo sapiens), sequence (Q99828 whole entry, looked up): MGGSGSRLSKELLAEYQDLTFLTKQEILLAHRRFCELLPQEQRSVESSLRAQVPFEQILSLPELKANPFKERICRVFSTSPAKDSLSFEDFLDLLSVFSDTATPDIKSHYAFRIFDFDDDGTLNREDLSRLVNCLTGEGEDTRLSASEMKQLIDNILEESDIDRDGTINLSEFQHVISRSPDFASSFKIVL
Cytochrome P450 2D6 (Homo sapiens), sequence (P10635 whole entry, looked up): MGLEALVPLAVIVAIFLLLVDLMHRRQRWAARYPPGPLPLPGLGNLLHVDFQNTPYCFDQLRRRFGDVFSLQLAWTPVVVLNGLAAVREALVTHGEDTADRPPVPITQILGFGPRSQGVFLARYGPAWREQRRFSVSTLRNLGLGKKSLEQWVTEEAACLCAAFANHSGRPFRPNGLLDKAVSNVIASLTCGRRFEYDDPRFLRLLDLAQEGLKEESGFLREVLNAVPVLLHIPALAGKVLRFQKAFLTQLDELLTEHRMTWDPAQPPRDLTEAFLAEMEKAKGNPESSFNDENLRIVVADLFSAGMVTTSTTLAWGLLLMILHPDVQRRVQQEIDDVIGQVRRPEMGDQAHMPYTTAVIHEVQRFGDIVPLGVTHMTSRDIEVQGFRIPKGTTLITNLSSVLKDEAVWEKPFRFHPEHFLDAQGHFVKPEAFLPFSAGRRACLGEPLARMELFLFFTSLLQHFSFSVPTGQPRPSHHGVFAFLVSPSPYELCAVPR

`Nc1nc(SCc2ccc([N+](=O)[O-])cc2)c2ncn([C@@H]3O[C@H](CO)[C@@H](O)[C@H]3O)c2n1`: in assay [1], the result was inactive. Moreover, the Potency entry in assay [2] and in assay [3] was “inactive” in each case.
With `CN1CCc2cc(NC(=O)Nc3cccnc3)ccc21`, the result in assay [1] was inactive. The Potency result in assay [2] and in assay [3] was “inactive” throughout.
As to `CSc1ccccc1N1CCN(CCCCCC(=O)NC2CCCc3ccccc32)CC1` (centres undefined), the result in assay [1] was inactive. Moreover, the Potency entry in assay [2] and in assay [3] was “inactive” in each case.
For the molecule `C[N+]1(C)CCC(OC(=O)C(c2ccccc2)c2ccccc2)CC1`, in assay [1], the outcome was inactive. For the same molecule, the Potency entry in assay [2] and in assay [3] was “inactive” each time.
On to `COc1ccc2c(c1)CCC1C2CC[C@@]2(C)C1CC[C@@H]2NCCCCCCN1C(=O)CCC1=O` (some centres undefined), for which the outcome in assay [1] was inactive. Further, the Potency result in assay [2] and in assay [3] was “inactive” throughout.
For the molecule `C[N+](C)(C)CCOP(=O)(O)OP(=O)([O-])OC[C@H]1O[C@@H](n2ccc(N)nc2=O)[C@H](O)[C@@H]1O`, in assay [1], the result was inactive. Also, the Potency result in assay [2] and in assay [3] was “inactive” each time.
As to `OCC1O[C@H](O)C(Cl)C(O)C1O` (some centres undefined), the outcome in assay [1] was inactive. Further, the Potency result in assay [2] and in assay [3] was “inactive” in each case.
Consider `CNC(=O)[C@H]1O[C@@H](n2cnc3c(NCc4cccc(I)c4)ncnc32)[C@H](O)[C@@H]1O`, for which the result in assay [1] was inactive. Moreover, the Potency entry in assay [2] and in assay [3] was “inactive” throughout.
With `CCCCC#Cc1nc(NC)c2ncn([C@@H]3O[C@H](CO)[C@@H](O)[C@H]3O)c2n1`, in assay [1], the outcome was inactive. Also, the Potency result in assay [2] and in assay [3] was “inactive” each time.
For the molecule `NCCCCCCCCCCN`, the outcome in assay [1] was inactive. The Potency result in assay [2] and in assay [3] was “inactive” throughout.
As for `NC(CCCP(=O)(O)O)C(=O)O` (centres undefined), the outcome in assay [1] was inactive. For the same molecule, the Potency result in assay [2] and in assay [3] was “inactive” in each case.
Regarding `Nc1ncnc2c1ncn2[C@@H]1O[C@H](COP(=O)(O)CP(=O)(O)OP(=O)(O)O)[C@@H](O)[C@H]1O`, the result in assay [1] was inactive. Moreover, the Potency entry in assay [2] and in assay [3] was “inactive” each time.
As to `NS(=O)(=O)C#Cc1ccccc1`, the outcome in assay [1] was inactive. The Potency result in assay [2] and in assay [3] was “inactive” each time.
For `CNc1ncnc2c1ncn2[C@@H]1O[C@H](CO)[C@@H](O)[C@H]1O`, the result in assay [1] was inactive. Further, the Potency result in assay [2] and in assay [3] was “inactive” throughout.
As to `CC12C(=O)OC(=O)C1(C)C1CCC2O1` (centres undefined), in assay [1], the outcome was inactive. Further, the Potency entry in assay [2] and in assay [3] was “inactive” in each case.
`O=C1NC(O)=NC1(c1ccccc1)c1ccccc1`: the result in assay [1] was inactive. The Potency entry in assay [4] and in assay [3] was “inactive” each time.
As to `O=[N+]([O-])c1ccc(CSc2ncnc3c2ncn3[C@@H]2O[C@H](CO)[C@@H](O)[C@H]2O)cc1`, the result in assay [1] was inactive. In addition, the Potency result in assay [2] and in assay [3] was “inactive” in each case.
Regarding `Fc1cccc(/C=N/N=C/c2cccc(F)c2)c1`, the result in assay [1] was inactive. For the same molecule, the Potency result in assay [2] and in assay [3] was “inactive” each time.
`CC[C@@H](C)[C@H]1O[C@]2(CC[C@H]1C)C[C@@H]1C[C@@H](CC=C(C)[C@@H](O[C@H]3C[C@H](OC)[C@@H](O[C@H]4C[C@H](OC)[C@@H](O)[C@H](C)O4)[C@H](C)O3)[C@@H](C)C=CC=C3CO[C@@H]4[C@H](O)C(C)=C[C@@H](C(=O)O1)[C@]34O)O2`: the result in assay [1] was inactive. The Potency entry in assay [2] and in assay [3] was “inactive” throughout.
Consider `N[C@H](CCCP(=O)(O)O)C(=O)O`, for which the result in assay [1] was inactive. The Potency result in assay [2] and in assay [3] was “inactive” each time.
For the molecule `CSc1nc(N)c2ncn([C@@H]3O[C@H](COP(=O)(O)OP(=O)(O)OP(=O)(O)O)[C@@H](O)[C@H]3O)c2n1`, the result in assay [1] was inactive. Moreover, the Potency entry in assay [2] and in assay [3] was “inactive” in each case.
Consider `O=P(O)(O)C(Cl)(Cl)P(=O)(O)O`, for which, in assay [1], the outcome was inactive. In addition, the Potency result in assay [2] and in assay [3] was “inactive” each time.
As for `O=C(O)c1cc([N+](=O)[O-])ccc1NCCCc1ccccc1`, the result in assay [1] was inactive. Further, the Potency entry in assay [2] and in assay [3] was “inactive” throughout.
`Cn1ncc(S(=O)(=O)Cc2ccccc2)c(Br)c1=O`: the result in assay [1] was inactive. The Potency result in assay [2] and in assay [3] was “inactive” in each case.
In the case of `Nc1nc(Nc2ccccc2)nc2c1ncn2[C@@H]1O[C@H](CO)[C@@H](O)[C@H]1O`, the result in assay [1] was inactive. Moreover, the Potency result in assay [2] and in assay [3] was “inactive” throughout.
Consider `Brc1cc2c(cc1[C@H]1Nc3ccccc3[C@H]3C=CC[C@H]31)OCO2`, for which, in assay [1], the outcome was inactive. Further, the Potency entry in assay [3] is “inactive”.
In the case of `O=C(O)CC1CCCc2ccccc2C1O` (centres undefined), the result in assay [1] was inactive. The Potency result in assay [2] and in assay [3] was “inactive” in each case.
As for `COc1cccc(C(=O)NCCN2CCN(c3ccc(Cl)cc3)CC2)c1`, in assay [1], the result was inactive. In assay [3], the Potency result is “inactive”.
Regarding `CC(C)(C=O)Cc1cc(C(C)(C)C)c(O)c(C(C)(C)C)c1`, in assay [1], the result was inactive. Further, the Potency result in assay [2] and in assay [3] was “inactive” throughout.
Turning to `CCN(CC)c1ncnc2c1ncn2[C@@H]1O[C@H](COP(=O)(O)OP(=O)(O)C(Br)(Br)P(=O)(O)O)[C@@H](O)[C@H]1O`, the result in assay [1] was inactive. The Potency entry in assay [2] and in assay [3] was “inactive” each time.
With `Cc1cc2c(cc1Cl)N(C(=O)Nc1ccc(Oc3cccnc3C)nc1)CC2`, the outcome in assay [1] was inactive. In assay [3], the Potency entry is “inactive”.
Turning to `CC[C@H]1OC(=O)[C@H](C)C(O[C@H]2C[C@@](C)(OC)[C@@H](O)[C@H](C)O2)[C@H](C)[C@@H](OC2O[C@H](C)C[C@H](N(C)C)[C@H]2O)[C@](C)(O)C[C@@H](C)CN(C)[C@H](C)[C@@H](O)[C@]1(C)O` (some centres undefined), in assay [1], the outcome was inactive. The Potency result in assay [3] is “inactive”.
As to `CC(C)(NS(=O)(=O)c1ccc(Oc2ccc(F)cc2)cc1)C(=O)NO`, in assay [1], the outcome was inactive. Besides, the Potency entry in assay [3] is “inactive”.
